Reference: the supplement of paper PMC6555819

Key:
Assay in all cases: PBM binding z-score (relative to random genomic background probes); higher = stronger binding; sequences stand for … in GC…GCGATTGACAGCGTAGAATGAAGG
[1] = tested on: RARb homodimer (NR concentration 270 nM)
Outline: (§1)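 Random background probes are the reference for binding z-scores. These scores derive from regression-normalized fluorescence on custom Agilent 4×180K protein-binding microarrays incubated 1 h with ligand-free nuclear receptor dimers. Binding was detected with antibodies against each partner (one per run).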

[2] = tested on: RARg:RXRa (NR concentration 270 nM, RXRa partner concentration 90 nM)
Outline: as §1

[3] = tested on: RARg homodimer (NR concentration 270 nM)
Outline: as §1

[4] = tested on: RXRa DBDmut IVT, anti-RXR (DBD mutation: RXRa K156A/R161A, NR concentration 90 nM)
Outline: as §1

[5] = tested on: RXRa homodimer (NR concentration 180 nM)
Outline: as §1

[6] = tested on: THRa:RXRa (NR concentration 90 nM, RXRa partner concentration 90 nM)
Outline: as §1

[7] = tested on: THRa homodimer (NR concentration 90 nM)
Outline: as §1

[8] = tested on: VDR homodimer (NR concentration 270 nM)
Outline: as §1

Sequence	PBM binding z-score [1]	PBM binding z-score [2]	PBM binding z-score [3]	PBM binding z-score [4]	PBM binding z-score [5]	PBM binding z-score [6]	PBM binding z-score [7]	PBM binding z-score [8]
ATCTCTAGGTAACCTAGTTCAGTGAATGCCGAAC	1.27	0.609	0.668	0.329	0.722	1.61	0.673	0.972
CCTATTAGTTGACCATAAGGGCACCCGAAGCTCG	1.86	1.16	1.04	0.326	0.908	2.02	1.61	1.39
TCTAGTTCGTCAAAGGTCACACACTCGAAATGCG	4.99	6.46	6.31	2.95	6.75	4.64	2.53	3.49
TTACCAAGGGGAAGGTCGTTGATCCCTCTGTAGA	0.634	0.225	-0.054	-0.444	0.898	0.64	-0.636	0.435
CCTGCTAGGTCTTGGTCAGCTAATCTACAGTATG	0.408	-0.194	-0.144	0.336	-0.394	-0.178	-0.108	-0.656
TCGAGTAGGTTACGAATGGGGCATTCAGCTTTCT	0.29	0.904	0.405	0.441	0.67	-0.0841	-1.13	-0.811
AGGCAAAGTTCATCTAGGTAACGTAAGATATGCT	3.56	5.33	5.75	4.59	4.37	3.18	0.436	4.85
CCTGCTAGGTCATGGTGAGCTAATCTACAGTATG	2.8	3.83	4.17	1.72	2.52	2.82	0.878	-0.0752
AGAATGAGGTTAAAATCAGGGAAACAGAATACAT	0.545	1.94	1.31	1.51	2.62	2.4	0.43	0.808
ATCTCTAGTTAACAAGTTCAGTGAAAGAGAGGAC	1.64	1.07	1.06	1.03	0.676	1.12	0.867	2.76
ACAGACAGGTGATGAAGGTAACTCGGGCTATCAT	0.556	0.166	0.396	-0.159	0.351	0.765	0.0589	-0.217
GCGACTGGGGCAAAGCAGGTTACGATAAGGTTGG	1.04	0.351	0.644	-0.265	0.354	2.97	0.0259	-0.24
CCTACTGTGCCAAAGGTCATTGATTCCAATGCTC	4.59	5.61	5.21	2.09	6.46	3.46	1.72	3.37
CGAACTAGGTCAATGACAGTGAATCTCCGCACGC	2.77	3.48	4.07	1.91	2.36	2.2	0.673	0.425
AGAATGAGGTTACCAAAGATCTGGGAAACGCTTG	0.57	1.94	1.49	0.786	2.42	2.51	0.542	0.122
CCTAGTTGGTCAGGAGGACACACACCGGATATGA	1.58	1.2	1.73	-0.252	0.276	1.28	1.43	0.975
TCATATAGGTAAAAGGTGATAGTCGGTGTGGTAA	1.15	0.851	0.577	1.76	1.86	0.901	0.434	0.283
CGTCCAATGTCAAGGTCAGTGAAAGAGACTCGAA	3.45	3.38	4.06	1.1	2.22	2.91	2.18	1.57
CGAACTAGGTCAGAACAGGACAATGAAGGATGAT	2.03	2.55	3.32	0.605	1.37	3.62	0.458	0.155

Sequence	PBM binding z-score [1]	PBM binding z-score [2]	PBM binding z-score [3]	PBM binding z-score [4]	PBM binding z-score [5]	PBM binding z-score [6]	PBM binding z-score [7]	PBM binding z-score [8]
TAGCCTAGGTCAGTCAGGGGCCAGTATAGAAAGC	2.81	4.53	3.75	-0.63	1.18	1.86	0.122	0.0513
CCTAGCAGGCCAATCTGGGTCACTAAAGGCTTGA	2.01	0.915	1.17	0.23	0.402	3.4	0.446	0.000244
CGTAGTTGGTCAAGGTCACACACGCTATAGGTAC	4.23	4.34	4.9	2.14	4.06	4.05	3.89	2.45
TCTTGAAGATCAGCAGGTTAAGAAAGCTGGCCAA	-0.114	-0.154	-0.281	0.572	0.316	-0.00481	-1.05	-0.317
CCTTACTGGTCAAGGTTATAGCACGGGTGGTACG	1.78	1.43	1.55	-0.171	1.37	1.52	1.09	0.749
CCTGCTAGGTCAATGGTCAGCTGAAGCAGCTCGC	3.18	3.7	4.37	1.85	2.2	2.36	0.335	0.0523
CCTACTGGGCCAAGGTCATTGATCAGTCAAAGCA	3.43	3.59	2.83	1.19	3.08	3.49	2.36	2.15
GGAACGTGGGCAAAGTTGATAGCATCTGTCGACG	-0.345	-0.158	-0.178	-0.177	-0.03	-0.579	-0.838	-0.389
AGTCAAAGTTCCGGACGAGGTAACGTAAAGCACG	0.173	0.181	0.277	-0.303	0.201	1.62	0.886	-0.0573
AGAATGAGGTTATACGTAGTTCAGGGAAGAAAGT	1.63	3.82	1.45	1.54	2.57	2.55	0.588	1.61
TTACCAGGGTGAAGGTCGTTGATCCCTCTGTAGA	1.74	1.16	0.774	-0.374	2.14	1.84	0.461	0.856
CCTGCTGGGCCATTCAGAGGTCATTGATCATATG	4.1	4.63	3.19	1.05	3.79	3.24	1.12	3.17
ACTAGCAGGCCAAGGGTCTCTCAAGATTAGTCCG	-0.0592	-0.0301	0.272	-0.533	0.0173	-0.234	-0.93	-0.872
ATCTGTAGGTTACATCCGGGTCATTCAGGCTATG	3	3.79	2.18	1.17	3.04	3.81	2.84	2.67
TAGCCTAGGTCATGGGCCCGTATACCACGCGAAC	2.95	4.3	4.56	-0.133	3.53	3.13	1.76	0.701
TCTTGTAAATCAAAGGTTAAGAAAGCCGAAGCCT	1.35	1.39	0.692	0.749	2.24	0.996	-0.284	-0.116
TCGAGTAGGTTAGTGGCATTCAGAATGGCGTCGA	-0.183	-0.478	-0.516	0.0324	-0.235	-0.441	-0.559	-0.54
CCTTACGGGTCACTGACAGGTTATAGGATTTGGA	3.52	5.89	4.77	1.67	5.17	2.96	0.251	1.28
ATATGTAGGTAATCGGGTCATTCAGTTTGCGCAT	2.15	2.06	1.32	1.13	2.55	3.16	2.46	3.14

Sequence	PBM binding z-score [1]	PBM binding z-score [2]	PBM binding z-score [3]	PBM binding z-score [4]	PBM binding z-score [5]	PBM binding z-score [6]	PBM binding z-score [7]	PBM binding z-score [8]
TCATATAGGTAAACAGGTCAAAGTCCGTAAGTTA	2.99	3.2	2.4	1.54	3.59	2.27	0.804	1.93
ACAGAGAGGTGATGAAGGTAACTCAGGCTATCAT	0.584	0.531	0.832	-0.266	0.587	1.33	0.312	-0.222
CCTCACGGGTCAAGGTTATAGCACGGGTGGTACG	3.31	4.6	4.55	-0.168	4.92	2.82	0.624	1.18
GATACAGGGTCAAGGCCGGAGTACGCGTATTGAT	3.43	5.35	5.4	2.23	5.79	3.46	1.03	1.78
GTACCAAGCTGAATAGGTCGTTGATGAGTAGGCG	0.0267	-0.0216	0.164	-0.0938	0.371	-0.0665	-0.873	-0.43
CGTCAAAGTTCAAGGTAACGTCACAGAAAGCAGC	4.13	5.4	6.15	4.55	4.78	3.12	1.48	3.12
GGAACGAGGGCATTCGAGTTGATGGCATGGCGAT	0.552	1.05	1.17	3.15	0.655	2.96	-0.631	3.46
CCTAGTTGTTCAAGGTCACACACGCTATAGGTAC	4.25	4.69	4.87	2.65	4.92	4.3	4.9	4.98
GCTTGTAGATCAAGGTTAAGCAAGACTAAGCTAA	0.306	0.623	0.359	-0.0459	0.912	1.67	-0.236	-0.472
ATCGAAAGGTCGACGAGATGAGTATACACCGTTT	2.29	3.91	3.95	1.01	4.04	1.72	-0.43	0.403
TCTGGTAGATCAACAGGAGGTTAAGAAAGATCGA	0.385	0.66	0.298	0.299	0.827	0.849	-0.374	0.00452
GCATATAGGTAATACTAGGTGAAAGTCCGATTGT	0.423	0.466	0.359	0.563	0.745	3.45	0.246	0.235
GCGACTGGGGCAAAGCAGGTTACCGTAAGGTTGG	1.14	0.477	0.183	-0.47	0.234	3.15	-0.142	-0.434
ATATCAAGGTGATCGTGAGGTCGTTGATACTAAC	1.5	2.42	1.24	0.829	1.61	3.46	2.27	2.79
AGAATGAGGTTATGAAGATCAGGGAATTGCGGTC	1.07	1.45	1.06	1.05	2.45	2.35	0.96	0.716
CCAGACAGGTGAGAAGGTAACTAAGCCTCGATTA	0.66	0.524	0.586	-0.275	0.277	0.221	-0.101	-0.0907
CCTCCAAGGTCAGAGAGGTCAGTGAATGCCGAGT	5.51	6.2	6.87	3.18	5.37	4.36	2.59	4.62
TCTGCTAGGTCGACGATGGTCAGCTAATCTGCTA	0.457	0.664	0.829	0.128	0.321	0.669	-0.884	-0.845
CCTAGGTGGTCAGGAGGTCACACACCGGATATGA	4.34	5.44	4.63	0.00245	5.16	3.45	2.2	2.85
